# This excerpt belongs to a sample that is enriched for hits.
# nsP2pro inh – inhibitors of chikungunya virus nsP2 protease; Q8JUX6; FRET peptide cleavage, nsP2pro, fluorescence 1 h; Potency, µM (highest dose often 24.9 µM), for the others: at the top dose activity change, negative = inhibition, most hits filed as inhibitors; 1.1% of 31,000 active; AID 1964107; also: nearly all actives have a fitted effect of over 60% in size
#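 FRET cleavage of 2.5 uM peptide 2 by 150 nM CHIKV protease domain at pH 8.0 (Tris, Tween 20). Compounds at 7 concentrations (up to 25 uM) preincubated 15 min. Fluorescence read after 1 h at room temperature.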
# nsP2 cell sec – inhibits CHIKV nsP2 protease in cells; cell-based CHIKV nsP2 protease reporter assay; 10% of 450 active; AID 1964100; shares compounds with nsP2pro inh; Potency, µM (top dose mostly 51.1 µM), for inactives: top-dose activity change, negative = inhibition, actives largely listed as inhibitors; also: nearly all actives have a fitted effect of over 70% in size
# CHIKV NSP2 FL – selectivity test for CHIKV nsP2 protease inhibitors: full-length NSP2. shares compounds with nsP2pro inh. Full-length CHIKV NSP2 protease enzymatic counterscreen. Potency, µM (highest dose often 50.7 µM), without a hit: at the highest dose activity change, negative = inhibition, actives largely listed as inhibitors. 39% of 410 active. AID 1964101; also: nearly all actives have a fitted effect of over 65% in size
# Furin counter – human furin inhibition, counterscreen for nsP2pro inhibitors; shares compounds with nsP2pro inh; Recombinant human furin enzymatic counterscreen, fluorogenic substrate; Potency, µM (series often up to 50.6 µM), inactives show at the top dose activity change, negative = inhibition, actives largely listed as inhibitors; 6% of 410 active; AID 1964102
# nsP2 NS23 pep – nsP2pro inhibition on native NS2/3 peptide substrate; shares compounds with nsP2pro inh; Purified CHIKV nsP2 protease, endogenous NS2/3 peptide cleavage; Potency, µM (doses to about 51 µM), for the others: at the top dose activity change, negative = inhibition, most hits filed as inhibitors; 34% of 410 active; AID 1964103; also: nearly all actives have a fitted effect of over 55% in size
# Papain cs – inhibits papain in a CHIKV nsP2 protease selectivity counterscreen | shares compounds with nsP2pro inh | purified papain protease activity, enzymatic inhibition | Potency, µM (top dose mostly 51 µM), for inactives: top-dose activity change, negative = inhibition, actives largely listed as inhibitors | 5% of 410 active | AID 1964104
# Target sequence (P00784 whole entry, looked up): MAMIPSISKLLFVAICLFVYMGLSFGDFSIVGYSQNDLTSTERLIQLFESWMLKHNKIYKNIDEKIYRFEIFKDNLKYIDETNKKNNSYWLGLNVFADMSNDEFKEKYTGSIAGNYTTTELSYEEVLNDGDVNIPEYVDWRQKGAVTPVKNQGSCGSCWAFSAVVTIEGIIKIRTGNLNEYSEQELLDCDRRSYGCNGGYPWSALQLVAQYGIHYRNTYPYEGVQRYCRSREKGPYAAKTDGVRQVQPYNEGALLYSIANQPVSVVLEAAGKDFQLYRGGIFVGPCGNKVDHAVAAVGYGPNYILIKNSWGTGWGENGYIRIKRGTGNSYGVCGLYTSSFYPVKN
# nsP2pro conf qHTS – confirmation of CHIKV nsP2 protease inhibitors; shares compounds with nsP2pro inh; CHIKV nsP2 protease enzymatic activity, qHTS; Potency, µM (doses to about 25.5 µM), for the others: top-dose activity change, negative = inhibition, hits mostly inhibitors; 43% of 410 active; AID 1964105; also: nearly all actives have a fitted effect of over 75% in size
# HCV NS3 4A cs – HCV NS3/4A protease inhibition, counterscreen | 20% of 410 active | HCV NS3/4A protease biochemical counterscreen | shares compounds with nsP2pro inh | AID 1964106 | Potency, µM (doses to about 50.9 µM), hits mostly inhibitors; also: nearly all actives have a fitted effect of over 55% in size
# Starred values were filed as active, the others as inactive; i = inactive; ? = inconclusive; [ ] = remark or other dose. Calls follow the shape of the full dose curve. % is scaled to controls: 0 for no effect and ±100 for the full control effect; potency is read from the fitted curve at half-maximal effect.
SMILES,nsP2pro inh,others
COc1cccc(CNC(=O)[C@@H]2C[C@@H](O)CN2C2CCN(C(=O)c3ccc4ccccc4n3)CC2)c1,-6%,
O=C(OC[C@@]1(O)CO[C@@H](O[C@H]2[C@H](Oc3ccc(O)cc3)O[C@H](CO)[C@@H](O)[C@@H]2O)[C@@H]1O)c1ccc(O)cc1,51%[10 µM],
Cc1cc(-c2cnc(Nc3ccc(F)cc3)c3c2CCO3)ccn1,-23%[39.2 µM],
COC(=O)[C@@H](O)[C@H]1[C@@]2(C)CC3(O)[C@@H](C(=O)[C@H]2O)[C@]24O[C@]25CC(=O)O[C@@H](c2ccoc2)[C@]5(C)CCC4[C@]13C (stereo partly drawn),17%[10 µM],
CC(C)[C@@H](C)/C=C/[C@@H](C)[C@H]1CC[C@H]2C3=CC=C4C[C@@H](O)CC[C@]4(C)C3=CC[C@]12C,-14%,
COc1ccc(NC(=O)c2cc3c(s2)CN(C2CCCC2)C3)c(OC)c1,i,
Cc1nc(CCNc2ncnc3ccc(-c4ccc5c(c4)OCO5)cc23)cs1,i,
CCCSc1ncc(Cl)c(C(=O)N(Cc2ccc(Cl)cc2)Cc2ccco2)n1,37%,
COc1ccc(S(=O)(=O)Nc2ccc(C)n(CC(=O)O)c2=O)cc1,-11%,
CC(C)NC(=O)OC[C@H]1C[C@@H]2CCN1C[C@@H]2c1cc(C2CCCC2)nc(-c2ccncc2)n1,5µM*,nsP2 cell sec=-56%;CHIKV NSP2 FL=6.5µM*;Furin counter=?;nsP2 NS23 pep=18µM*;Papain cs=-4%;nsP2pro conf qHTS=8µM*;HCV NS3 4A cs=10µM*
CCOc1cc(CNc2ccc(O)cc2)ccc1OCc1ccc(Cl)cc1,10µM*,nsP2 cell sec=13µM*;CHIKV NSP2 FL=18µM*;Furin counter=-22%;nsP2 NS23 pep=?;Papain cs=-24%;nsP2pro conf qHTS=-2%;HCV NS3 4A cs=?
COc1ccccc1C(=O)Nc1ccc(NC(=O)c2cccs2)cc1,-8%,
O=C(Nc1ccc(OC(F)(F)F)cc1)c1cc(-c2ccc(Cl)cc2)on1,-15%,
CNC(=O)c1cc(C2CC2)nc2c1c(C1CCCN1C(=O)c1ccc(C(F)(F)F)cc1)nn2C (stereo not drawn),1%,
Nc1ccc(-c2ccc(NC(=O)c3cccs3)cn2)cc1,5%,
O=C(NCc1ccnc2[nH]ccc12)c1ccccc1Cl,4.5µM*,nsP2 cell sec=24µM*;CHIKV NSP2 FL=4.7µM*;Furin counter=-15%;nsP2 NS23 pep=19µM*;Papain cs=-10%;nsP2pro conf qHTS=12µM*;HCV NS3 4A cs=3µM*
C[C@]12C[C@@H]3S[C@H]3C[C@@H]1CC[C@H]1[C@H]3CC[C@@H](O)[C@@]3(C)CC[C@@H]12,1%,
O=C(O)c1cc(O)c2cccc(O)c2c1O[C@@H]1O[C@H](CO)[C@@H](O)[C@H](O)[C@H]1O,15%,
CCN(CC)CCNc1ccc(CO)c2sc3ccccc3c(=O)c12,?,nsP2 cell sec=?;CHIKV NSP2 FL=-19%;Furin counter=-12%;nsP2 NS23 pep=?;Papain cs=-21%;nsP2pro conf qHTS=66%;HCV NS3 4A cs=i
CC(=O)N1CC2(CCCN(C3CCCCC3)C2)Cc2ccccc21 (stereo not drawn),-14%,
COC(=O)[C@H](O)[C@H]1C(C)(C)[C@H](OC(=O)C(C)C)[C@@]2(O)C(=O)[C@]1(C)C1CC[C@]3(C)C(CC(=O)O[C@H]3c3ccoc3)[C@]13O[C@@H]32 (stereo partly drawn),?,nsP2 cell sec=1%[17.6 µM];CHIKV NSP2 FL=?;Furin counter=4%[17.3 µM];nsP2 NS23 pep=-1%[17.2 µM];Papain cs=-5%[17.2 µM];nsP2pro conf qHTS=?;HCV NS3 4A cs=i
O=C(Nc1ccc(Cl)c(Cl)c1)Nc1cccc(-c2ccncc2)n1,5%,
COc1ccc(-n2nc(C)c([C@@H]3C=C[C@@H](NC(=S)NCC(C)C)C3)c2C)cc1,44%[39.2 µM],
CCCCOc1ccc(C(=O)N2CCN(CCc3ccncc3)CC2)cc1,?,nsP2 cell sec=24%
